# MEKK3 PB1 HTS: modulators of MEKK3-MEK5 PB1 binding, primary screen, biochemical, wildtype MEKK3, multiplex bead flow cytometry, Alexa488-MEK5. bead-based flow cytometry, Alexa488-MEK5 binding to MEKK3; actives lie on both sides; 0 = blocked by unlabeled MEK5, 100 = vehicle. binding response (% of control), % at 10 µM. actives 1.4% (n = 290,000). AID 1529, 2009;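 active = binding response more than 3 SD above or below the average of its plate-row segment, actives on both sides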;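 also: Alexa488 bead fluorescence after subtracting the streptavidin-only scavenger bead signal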
# MEKK2 WT-MEK5: modulators of MEK5 binding to wildtype MEKK2, primary screen, biochemical, multiplex bead flow cytometry, Alexa488-MEK5; binding response (% of control), % at 10 µM; Mitogen-activated protein kinase kinase kinase 2 (Homo sapiens), Q9Y2U5; actives 1.1% (n = 290,000); Alexa488-MEK5 binding to MEKK2 WT; actives lie on both sides; in the data active = binding response below about 67% or above about 130%
# MEKK2mut PB1 HTS: MEK5 binding signal on mutant MEKK2 PB1, primary screen, biochemical, multiplex bead flow cytometry, Alexa488-MEK5 | Alexa488-MEK5 binding to MEKK2 mutant | percent response, % at 10 µM | actives 0.35% (n = 290,000); in the data active = percent response above about 24%, passing the limit was not always enough
# GRK2 inh: compounds blocking aptamer binding on GRK2 – biochemical, human GRK2, bead flow cytometry, HTS, primary screen | FAM-aptamer displacement from GRK2 | inhibition of aptamer binding, % at 10 µM | actives 0.59% (n = 330,000);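 active = inhibition of aptamer binding above 40%, roughly 3 SD of noise, on plates passing a quality check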;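 also: median bead fluorescence of bound FAM aptamer so fluorescent compounds give negative values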
# Target sequence (P25098 whole entry, looked up): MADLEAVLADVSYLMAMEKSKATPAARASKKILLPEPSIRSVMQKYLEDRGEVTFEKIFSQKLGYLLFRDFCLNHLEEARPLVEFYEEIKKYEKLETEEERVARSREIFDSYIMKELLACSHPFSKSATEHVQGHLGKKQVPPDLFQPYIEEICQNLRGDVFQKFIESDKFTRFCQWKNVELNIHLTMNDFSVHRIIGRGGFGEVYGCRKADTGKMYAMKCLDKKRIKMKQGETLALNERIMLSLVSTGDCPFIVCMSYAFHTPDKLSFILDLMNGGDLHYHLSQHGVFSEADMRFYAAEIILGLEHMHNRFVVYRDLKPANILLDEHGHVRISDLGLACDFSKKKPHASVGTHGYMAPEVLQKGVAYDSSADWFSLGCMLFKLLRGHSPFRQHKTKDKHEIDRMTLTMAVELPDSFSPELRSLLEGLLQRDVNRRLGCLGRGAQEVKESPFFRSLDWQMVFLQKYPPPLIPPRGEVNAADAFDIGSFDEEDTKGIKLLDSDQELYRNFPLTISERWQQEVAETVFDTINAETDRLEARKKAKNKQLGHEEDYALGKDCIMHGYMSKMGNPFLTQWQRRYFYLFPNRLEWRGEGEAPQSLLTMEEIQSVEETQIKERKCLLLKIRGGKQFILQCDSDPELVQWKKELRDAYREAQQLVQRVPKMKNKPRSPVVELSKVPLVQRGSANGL
# MEKK2wt confirm: modulators of MEK5 binding to wildtype MEKK2, confirmation, biochemical, single concentration, multiplex bead flow cytometry. shares compounds with MEKK3 PB1 HTS. Alexa488-MEK5 binding to MEKK2 WT; actives lie on both sides. binding response (% of control), % at 10 µM. actives 2.4% (n = 5,900); in the data active = binding response below about 16% or above about 210%; inactive = in between
# MEKK2mut confirm: mutant MEKK2 PB1-MEK5 binding signal retest – biochemical, single concentration, multiplex bead flow cytometry, confirmation; AID 1893, 2009; shares compounds with MEKK3 PB1 HTS; Alexa488-MEK5 binding to MEKK2 mutant; actives 2% (n = 5,900); percent response, % at 10 µM; in the data active = percent response mostly above about 71%, no sharp cut-off; inactive = mostly below about 38%;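 also: higher means compound restores mutant binding toward wildtype level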
# MEKK3-MEK5 inh: MEKK3 wild-type PB1 binding to MEK5, inhibitors, confirmation, biochemical, bead multiplex flow cytometry, single concentration, wildtype; shares compounds with MEKK3 PB1 HTS; Alexa488-MEK5 binding to MEKK3; active compounds read low; binding response (% of control), % at 10 µM; actives 1.8% (n = 5,900); AID 1894, 2009;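 active = binding response below 72% of control, or above a set upper limit, though filed actives all read lower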;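 also: 100% = DMSO only wells and 0% = binding blocked by excess unlabeled MEK5; lower values mean stronger disruption of MEK5 binding to MEKK3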
# * hit, by the source's call; ? = inconclusive; nt = not tested or not shown; [ ] = another dose, or the depositor's remark. Most compounds without a hit are left out; they make up all but 2.5% or so of the library.
SMILES,MEKK3 PB1 HTS,MEKK2 WT-MEK5,MEKK2mut PB1 HTS,GRK2 inh,MEKK2wt confirm,MEKK2mut confirm,MEKK3-MEK5 inh
Nc1ccc(C(=O)O)c(O)c1,95,81,-14,0,nt,nt,nt
Cc1noc(C)c1COc1ccc(C(=O)OCc2nnc(-c3ccc(Cl)cc3)o2)cc1,2.0*[inhibitor],2.0*[inhibitor],-21,0,100,-3,103
CC(OC(=O)c1cccc(-n2cnnn2)c1)C(=O)Nc1ccc(F)cc1Cl (stereo not drawn),nt,nt,nt,1,nt,nt,nt
Cc1cccc(C(=O)OCc2cnc(Cl)s2)c1,15*[inhibitor],25*[inhibitor],-17,0,104,4,101
CCC(CC)C(=O)Nc1cc(C(=O)OC)ccc1C(=O)OC,194*,113,1,2,97,-1,105
COc1ccc(CCNC(=O)c2cc3c(=O)n(C)c4ccccc4c3n2C)cc1OC,132*,114,31,0,97,-6,96
C/C(=N\OC(=O)c1c(-c2ccccc2Cl)noc1C)c1ccncc1,48*[inhibitor],55,-16,4,106,4,103
CCCC(=O)Nc1ccc(C(=O)/C=C/c2ccc(SC)cc2)cc1,101,101,9,0,nt,nt,nt
COc1ccc(C(=O)O)cc1S(=O)(=O)Nc1ccc(N2CCCCC2)cc1,nt,nt,nt,12,nt,nt,nt
COC(=O)[C@H](Cc1ccccc1)NC(=O)C1CCN(C(=O)[C@H](C)NS(=O)(=O)c2ccc(C)cc2)CC1,100,98,1,1,nt,nt,nt
Cc1ccc(N(C(=O)Cn2nnc3ccccc32)C(C(=O)NCc2ccccc2)c2ccccn2)cc1 (stereo not drawn),128*,107,1,0,103,6,104
Cc1ccc(C(=O)CSc2ncnc3ccccc23)o1,99,99,-2,0,nt,nt,nt
CCOC(=O)c1c(C)[nH]c(C)c1S(=O)(=O)N1CCN(c2ccc([N+](=O)[O-])cc2)CC1,102,102,0,7,nt,nt,nt
CCC(=O)c1ccc(OCC(O)CN2CCN(C(c3ccccc3)c3ccccc3)CC2)cc1 (stereo not drawn),105,158*,18,0,114,8,103
Cc1cccc2c1cnn2C(=O)CCC(=O)N1CC(C)CC(C)C1 (stereo not drawn),102,97,0,0,nt,nt,nt
Cc1cc(Cl)ccc1OCC(=O)Nn1c(C)ccc1C,128*,123,9,0,96,-1,100
CCOP(=O)(OCC)C(Nc1cccc(C(F)(F)F)c1)c1ccc(C)cc1 (stereo not drawn),66*[inhibitor],103,0,5,103,2,108
CCOC(=O)[C@H]1[C@H]2COc3ccc(Br)cc3[C@@H]2N2C(=O)c3c(C)cc(C)cc3NC(=O)[C@@]12C,nt,nt,nt,3,nt,nt,nt
Cc1cc(NC(=O)c2ccccc2Cl)no1,35*[inhibitor],59,-30,0,106,-1,99
CCOc1ccccc1N(CC(=O)O)S(=O)(=O)c1ccccc1,112,112,8,0,nt,nt,nt
OC(CNCCc1ccccc1)COc1ccc(OCC(O)CNCCc2ccccc2)cc1 (stereo not drawn),98,172*,40,0,172,39,107
Nc1ccc(C23CC4CC(CC(CO)(C4)C2)C3)cc1,103,102,1,0,nt,nt,nt
O=C1CC(c2ccccc2)CC(O)=C1C=NCCCN1CCOCC1 (stereo not drawn),81*[inhibitor],89,-11,1,100,-7,103
C=CCc1cccc([C@@H]2[C@@H](C)CC[C@H]3C(=O)N4[C@@H](c5cc(OC)c(OC)c(OC)c5)c5[nH]c6ccccc6c5C[C@H]4C(=O)N23)c1,?,?,-10,nt,nt,nt,nt
O=c1c([N+](=O)[O-])cccn1Cc1cccc(Br)c1,103,99,3,2,nt,nt,nt
SMILES,MEKK3 PB1 HTS,MEKK2 WT-MEK5,MEKK2mut PB1 HTS,GRK2 inh,MEKK2wt confirm,MEKK2mut confirm,MEKK3-MEK5 inh
O=C1c2ccccc2C(=O)N1CN(C(=O)COc1ccc(Cl)cc1Cl)c1cccc(F)c1,139*,105,1,0,99,-1,100
Cn1c(=O)oc2cc(S(=O)(=O)NCc3ccc(Cl)cc3)ccc21,0.0*[inhibitor],-6.0*[inhibitor],-57,0,93,-9,100
Cn1c(NC(=O)c2ccc(C(C)(C)C)cc2)cc(=O)n(C)c1=O,101,100,0,1,nt,nt,nt
Cc1nn(C)cc1/C=C(/C#N)C(N)=O,149*,109,1,0,100,-6,99
O=C(/C=C/c1ccccc1)NC(NC(=S)Nc1cccc(O)c1)C(Cl)(Cl)Cl (stereo not drawn),111,139*,3,2,89,-6,96
COC/C=C/C1=CC2=CC(=O)C(C)(OC(=O)c3cnc4ccccc4n3)C(=O)C2=CN1c1ccccc1 (stereo not drawn),95,94,4,1,nt,nt,nt
C/C(=N\NC(=O)CNC(=O)C(c1ccccc1)c1ccccc1)c1ccccc1,100,101,9,2,nt,nt,nt
CCOC(=O)c1[nH]c2ccccc2c1NC(=O)NC1CCCCC1,105,105,2,3,nt,nt,nt
CN(C)CCCNc1cc(C(C)(C)C)nc2c(-c3ccccc3)cnn12,88,156*,22,0,168,51,103
CCN(C(=O)C(C)Sc1ccc(S(=O)(=O)N2CCOCC2)cn1)c1ccccc1 (stereo not drawn),nt,nt,nt,0,nt,nt,nt
COc1ccc(N2CC(C(=O)N[C@@H](C)C(=O)NCCc3ccccc3)CC2=O)cc1 (stereo partly drawn),99,100,-4,2,nt,nt,nt
CCOc1ccc(C(C)NC(=O)Cc2ccccc2)cc1OCC (stereo not drawn),91,93,-4,0,nt,nt,nt
COc1ccc([N+](=O)[O-])cc1NC(=O)c1ccc(C)o1,187*,109,1,0,96,-1,95
CN1CCN(S(=O)(=O)c2ccc3c(c2)NC(=O)C2CCCN32)CC1 (stereo not drawn),108,102,0,0,nt,nt,nt
Cc1ccccc1CC(=O)Nc1ccc(C(=O)N2CCCC2)cc1,98,101,4,1,nt,nt,nt
COc1cc(/C=C/C(=O)OCC(=O)N2CCCC2)ccc1OCC#N,nt,nt,nt,3,nt,nt,nt
